Data reported in PubChem BioAssay AID504651 (National Center for Advancing Translational Sciences (NCATS), 2011).
About 130 (0.036%) of roughly 360,000 compounds were called active. The sample as a whole holds a higher share of actives than the screen did. A number with no mark means an inactive call. Cut-off read from the data, not from the text of the source: active = potentiation above about 30%; inactive = the rest.

biological target: D(1A) dopamine receptor (Homo sapiens) (UniProt P21728); assay: Potentiators of Human D1 Dopamine Receptor: qHTS; conditions: HEK293 TREx D1 cells, calcium flux, dopamine EC20 potentiation; at 10 µM; hits give high values; note: 0% is about no effect
Sequence (P21728 whole entry, looked up): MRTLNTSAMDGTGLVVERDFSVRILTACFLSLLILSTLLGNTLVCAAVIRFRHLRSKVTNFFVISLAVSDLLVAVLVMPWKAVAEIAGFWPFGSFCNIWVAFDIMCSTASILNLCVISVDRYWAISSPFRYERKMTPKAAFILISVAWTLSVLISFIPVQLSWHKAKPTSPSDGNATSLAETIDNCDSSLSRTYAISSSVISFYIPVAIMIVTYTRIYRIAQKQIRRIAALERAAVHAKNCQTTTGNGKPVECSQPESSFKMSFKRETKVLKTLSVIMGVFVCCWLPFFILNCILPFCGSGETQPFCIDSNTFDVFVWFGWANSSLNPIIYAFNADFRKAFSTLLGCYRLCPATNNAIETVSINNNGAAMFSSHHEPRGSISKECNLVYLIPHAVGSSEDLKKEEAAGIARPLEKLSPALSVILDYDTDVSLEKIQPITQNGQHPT

In order of rising potentiation:
1. N#CN1CCC(NS(=O)(=O)c2cccc(F)c2)C1 (configuration not stated)  -6.75%
2. Cc1cc(F)ccc1NC1(c2ccccc2)C(=O)c2ccccc2C1=O  -5.75%
3. Cc1ccccc1CNC(=O)CCc1cn(Cc2ccccc2C)c2ccccc12  -5.7%
4. COc1cccc(C(=O)Nc2ccc(-c3cc(C(F)(F)F)nn3-c3ccccc3)cc2)c1  -4.85%
5. Cc1ccc(NC(=O)C2CCN(S(=O)(=O)c3cc(-c4noc(C)n4)ccc3C)CC2)c(C)c1  -4.05%
6. CCOc1ccc(C2CC(=O)c3c([nH]c(C(=O)OCc4ccccc4)c3C)C2)cc1 (configuration not stated)  -3.65%
7. Cc1cc2c(cc1S(=O)(=O)CCC(=O)Nc1ccc(OC(F)(F)F)cc1)OCC(=O)N2  -3.35%
8. CCS(=O)(=O)c1nc(S(=O)(=O)c2ccc(C)cc2)c(NCc2ccc(Cl)cc2)s1  -2.95%
9. Cc1ccc(S(=O)(=O)N2CCC(C(=O)Nc3cc(C)ccc3C)CC2)cc1  -2.85%
10. O=C(Cn1c(=O)n(Cc2cccs2)c(=O)c2cccnc21)Nc1ccc(F)cc1  -2.6%
11. Cc1c(C(=O)Nc2cccc(Cl)c2)oc2ccc(S(=O)(=O)N3CCOCC3)cc12  -2.25%
12. Cc1ccc(CNC(=O)CCc2c(C)nc3c(c(C)nn3-c3ccccc3)c2C)cc1  -2.25%
13. COc1ccc(-c2cccc(NS(=O)(=O)c3cc(C)c(OC)c(C)c3C)c2)nn1  -2.1%
14. COc1ccc(Cc2nc3ccc(C(=O)NCc4ccccc4C)cc3o2)cc1  -2.05%
15. O=C(c1cnn(-c2ccc(F)cc2)c1-n1cccc1)N1CCN(c2ccc(F)cc2)CC1  -1.95%
16. CCN(CCCNC(=O)Cn1ncc2c3ccccc3n(C)c2c1=O)Cc1ccccc1  -1.8%
17. COc1cccc(-c2nnc(SCC(=O)N3CCC(C)CC3)o2)c1  -1.7%
18. CCOC(=O)c1c(C)n(S(=O)(=O)c2ccc(C)cc2C)c2ccc(NS(=O)(=O)c3ccc(C)cc3C)cc12  -1.05%
19. Cc1cc2c(s1)c1cnn(Cc3cc(F)c(Cl)cc3Cl)c(=O)c1n2C  -0.95%
20. CCOc1ccc(OCC)c(NC(=O)c2c(C)nn(-c3ccccc3)c2-n2cccc2)c1  -0.5%
21. Cc1ccc(-n2ncc(C(=O)N(C)Cc3ccccc3)c2-n2cccc2)cc1  -0.5%
22. O=C(Cc1ccc(Cl)cc1)NCC(c1cccs1)S(=O)(=O)c1ccc(Cl)cc1 (configuration not stated)  -0.5%
23. Cc1ccccc1C(=O)Nc1nnc(S(=O)(=O)N(C)c2ccc(Cl)cc2)s1  -0.45%
24. CC(=O)c1ccc(NC(=O)CSc2nc(-c3ccccc3F)nc3c2c(=O)n(C)c(=O)n3C)cc1  -0.45%
25. COc1ccc(N2CCN(S(=O)(=O)CCNC(=O)C(c3ccccc3)c3ccccc3)CC2)cc1  -0.4%
26. Cc1ccc(CN2COc3cc(C)c4c(oc(=O)c5ccccc54)c3C2)cc1  -0.2%
27. Cc1ccc(SCC(=O)Nc2ccc3oc(-c4ccccc4C)nc3c2)cc1  -0.2%
28. CCc1ccc(N2C(=O)CN(S(=O)(=O)CC)CC2(C)C(=O)NC2CCCCC2)cc1 (configuration not stated)  -0.1%
29. Cc1cccc(C(=O)N2c3nc(-c4ccco4)nn3C3(CCCCC3)[C@@H]3CCCC[C@@H]32)c1  -0.1%
30. CCOC(=O)c1c(NC(=O)/C=C/c2ccc(OC)cc2)sc2c1CCC(C)C2 (configuration not stated)  0.15%
31. CCSc1nnc(NC(=O)c2cc(=O)c3cc(C)c(C)cc3o2)s1  0.15%
32. COc1ccc(CCNc2nc(-c3ccc(Cl)cc3)cc(C(F)(F)F)n2)cc1OC  0.65%
33. COC(=O)c1c(NC(=O)C(C)Oc2ccc(Cl)c(C)c2)sc(C)c1C (configuration not stated)  0.65%
34. Cc1ccc(Cn2ncc3c4sc(C)cc4n(C)c3c2=O)c(C)c1  0.9%
35. O=C1Cc2cc(S(=O)(=O)Nc3ccc(OC(F)(F)F)cc3)cc3c2N1CCC3  1.65%
36. CCCCn1c(=O)c2oc3ccccc3c2n(CC(=O)Nc2ccccc2OC)c1=O  1.65%
37. CC(C)CNc1ncnc2c1nnn2C  2.3%
38. CCc1ccc(NS(=O)(=O)c2ccc3[nH]cc(C(=O)NCCc4cccc(C)c4)c(=O)c3c2)cc1  2.6%
39. O=C(CSc1n[nH]c(-c2ccccc2)n1)N1CCCCC1  2.7%
40. COC(=O)c1ccccc1NC(=O)c1ccc(C#N)cc1  3.5%
41. CCC1=Nc2cc(C(=O)NCCCOC(C)C)ccc2Sc2ccc(C)cc21  3.75%
42. Cc1ccc(C)c(Cn2c(C(=O)O)c(CNCc3cccs3)c3ccccc32)c1  19.9%
